About 83,000 compounds went through this panel and 20% of them were active in at least one assay; those are over-represented in the sample as a whole.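 48-hour exposure, single concentration, 96-well plates; percent growth endpoint where 0 means no net growth. Active: below 10.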 A number with no mark means an inactive call. The source made the active and inactive calls.
Tests used:
Assay in all cases: NCI-60 one-dose screen, 48 h (100 = growth as untreated, 0 = no growth, -100 = all killed)
Conditions in all cases: 10 µM unless noted
[1] = tested on: HCT-15 colon
[2] = tested on: HT29 colon
[3] = tested on: SNB-75 CNS
[4] = tested on: SNB-19 CNS
[5] = tested on: U251 CNS
[6] = tested on: PC-3 prostate
[7] = tested on: SK-MEL-5 melanoma
[8] = tested on: UACC-62 melanoma
[9] = tested on: LOX IMVI melanoma
[10] = tested on: SK-MEL-28 melanoma

SMILES | growth [1] | growth [2] | growth [3] | growth [4] | growth [5] | growth [6] | growth [7] | growth [8] | growth [9] | growth [10]
OC(CBr)c1ccnc2ccccc12 (stereo not given) | 103% | 85.1% | 94.8% | 104% | 95.8% | 88.8% | 106% | 95.1% | 96.3% | 109%
O=C1Nc2ccc(Cl)cc2/C1=N/N=C/c1c[nH]c2ccccc12 | 66.9% | 86.9% | 58.1% | 86.3% | 70.9% | 93.8% | 87.7% | 43.1% | 74% | 102%
CCCCOC(=O)c1ccc(NC(=O)C(C)N2CCOCC2)cc1 (stereo not given) | 108% | 79.5% | 107% | 99.5% | 93.2% | 72.7% | 104% | 95.1% | 101% | 112%
CCCCCCNc1cc(C)nc2ccc(OC)cc12 | 60.9% | 19.6% | 89.2% | 77.1% | 55.1% | 65.9% | 35% | 64.1% | 61.4% | 67.9%
COc1cc(/C=C2\C=C(c3ccccc3)N(CCc3ccccc3)C2=O)cc(OC)c1OC | 94.1% | 74.8% | -6.74% (active) | 65.4% | 52.5% | 76.2% | 57.7% | 56.1% | 58.2% | 84.1%
Cc1[nH]c(-c2nc3ccccc3[nH]2)c(C)c1C(=O)N1CCOCC1 | 95.5% | 98.3% | 87.8% | 88.7% | 100% | 98.8% | 98.8% | 90% | 97.4% | 105%
N#Cc1c(NC(=O)c2cccc(C(F)(F)F)c2)sc2c1CCC(=O)C2 | -39.4% (active) | 2.24% (active) | -50.5% (active) | 12.3% | 0.284% (active) | -42% (active) | -95.6% (active) | -51.1% (active) | -12.7% (active) | -42.5% (active)
O=C(CCl)N1c2cccc3cccc(c23)N(C(=O)CCl)C1c1cn(-c2ccccc2)nc1-c1cccc([N+](=O)[O-])c1 | 85.6% | 44.9% | 85.1% | 97.3% | 85% | 97.1% | 98.9% | 86.8% | 26.6% | 106%
O=C(C[C@@]1(O)C(=O)Nc2c(Cl)ccc(Cl)c21)c1ccc(C2CC2)cc1 | 19.1% | 12.4% | -29.9% (active) | 36.8% | 31.3% | 31.4% | 38.8% | 42.1% | 38.1% | 52.6%
O=c1ccn(C2OC(F)(CO)C(O)C2F)c(=O)[nH]1 (stereo not given) | 103% | 94.5% | 95.9% | 105% | 94.8% | 93.1% | 108% | 103% | 97.3% | 109%
NC(N)=N/N=C/c1ccc(Br)cc1 | 23.4% | 9.57% (active) | 34% | 35.8% | 25.4% | 27.8% | 13.2% | 36.3% | 43% | 58.9%
Nc1c(-c2nc3ccc(Br)cc3c(=O)[nH]2)nnn1-c1ccccc1 | 79% | 58.8% | 79.5% | 70.6% | 38.6% | 73.4% | 102% | 93.9% | 80.4% | 96.2%

— PubChem BioAssay (NCI)
